# Rows were chosen to be rich in hits. Some 2.3% of all compounds tested hit in one or more screens of this group.
# SENP8 block-1: SENP8 protease inhibitors, primary screen, biochemical, luminescence | Sentrin-specific protease 8 (Homo sapiens), Q96LD8 | purified SENP8, Z-RLRGG-aminoluciferin cleavage | inhibition, % at 10 µM | 1.2% of 330,000 active | AID 2540, 2010; in the data active means inhibition above about 50%
# Target sequence (Q96LD8 whole entry, looked up): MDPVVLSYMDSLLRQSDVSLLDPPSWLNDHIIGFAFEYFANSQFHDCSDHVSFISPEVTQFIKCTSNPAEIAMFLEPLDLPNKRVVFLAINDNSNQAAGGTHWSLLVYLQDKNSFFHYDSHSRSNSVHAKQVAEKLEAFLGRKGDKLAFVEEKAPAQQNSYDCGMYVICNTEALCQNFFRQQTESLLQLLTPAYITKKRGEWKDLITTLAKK
# LGR2 antag: inhibitors of bursicon-induced LGR2 CRE-luciferase signal, primary screen, cell-based, HEK293, CRE-luciferase reporter, bursicon stimulation; Drosophila bursicon receptor LGR2 (rickets); bursicon-stimulated, 4 h; inhibition, % at 9.99 µM; 0.35% of 380,000 active;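 active means drop in luminescence signal, shown as inhibition above about 50% in the replicate tests, limit read from the data, passing the limit was not always enough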;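 further: agonist challenge used bursicon conditioned medium at about half maximal strength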
# SENP7 block: SENP7 protease inhibitors, primary screen, biochemical, luminescence, uHTS; inhibition, % at 5 µM; AID 434973, 2010; recombinant SENP7, Z-RLRGG-aminoluciferin luminescence, 40 min; 1.5% of 330,000 active; Sentrin-specific protease 7 (Homo sapiens), Q9BQF6;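 active means inhibition above about 50% at the single test dose, limit read from the data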;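 further: plate controls were DMSO with enzyme for no effect and no enzyme buffer wells for full effect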
# Target sequence (Q9BQF6 706-1050 limits assumed): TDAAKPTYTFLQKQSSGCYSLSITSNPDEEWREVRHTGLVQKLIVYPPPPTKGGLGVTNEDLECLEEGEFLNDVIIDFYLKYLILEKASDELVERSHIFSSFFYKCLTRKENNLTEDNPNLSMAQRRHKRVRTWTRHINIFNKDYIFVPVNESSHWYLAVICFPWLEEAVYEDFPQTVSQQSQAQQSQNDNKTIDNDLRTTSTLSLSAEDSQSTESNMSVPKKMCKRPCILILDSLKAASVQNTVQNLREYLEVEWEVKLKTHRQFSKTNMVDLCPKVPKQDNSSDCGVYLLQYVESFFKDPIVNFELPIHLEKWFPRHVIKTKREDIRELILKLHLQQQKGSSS
# SENP8 block-2: human SENP8 protease inhibitors, primary screen, biochemical, fluorescence, Nedd8 protein substrate, uHTS; AID 602440, 2012; inhibition, % at 20 µM; 0.64% of 360,000 active; Sentrin-specific protease 8 (Homo sapiens), Q96LD8; recombinant SENP8; in the data active means inhibition mostly above about 40%, no sharp cut-off; inactive means mostly below about 27%
# HSP90 refold inh: HSP90 inhibitors, primary screen, cell lysate, luminescence; 0.91% of 290,000 active; AID 1789, 2009; inhibition, % at 5.6 µM; Rabbit reticulocyte lysate, luciferase refolding luminescence, 3 h;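 active means inhibition above the screen-wide mean plus 3 SD, computed separately per campaign, cut at about 16% in these data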;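 further: 0% = DMSO wells and 100% = 60 µM geldanamycin wells; inhibitors lower the luminescence because luciferase stays unfolded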
# SENP6 inh: SENP6 protease inhibitors, primary screen, biochemical, luminescence, uHTS. Recombinant SENP6 catalytic domain, aminoluciferin luminescence. inhibition, % at 10 µM. 1.8% of 330,000 active. AID 2599, 2010;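 active means inhibition above about 50% at the single tested dose, limit read from the data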;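 further: plate controls were DMSO wells with enzyme for no effect and DMSO wells lacking enzyme for full effect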
# An asterisk follows results filed as active; · = no result shown.
SMILES,SENP8 block-1,LGR2 antag,SENP7 block,SENP8 block-2,HSP90 refold inh,SENP6 inh
Cc1nn(-c2ccccc2)c(Cl)c1/C=N/Nc1nc2ccccc2[nH]1,16,-29,85*,9,-3,52*
O=C(COc1ccc(Br)cc1CO)Nc1ccc(S(=O)(=O)N2CCCC2)cc1,-6,14,-4,9,·,-5
C[C@@H]1CN([C@H](C)CO)C(=O)CCCn2nncc2CO[C@@H]1CN(C)CC1CCCC1,·,-3,·,·,·,·
CC(=O)Nc1ccc(NC(=S)Nc2ccc(Br)cc2)cc1,5,3,-1,14,-1,6
COc1ccc2c3c([nH]c2c1)[C@H](CO)N(C(=O)Nc1ccc(F)cc1)CC31CN(S(=O)(=O)c2cn(C)cn2)C1,·,16,·,·,·,·
Oc1c(N=Nc2ccccn2)ccc2ccccc12,96*,·,43,21,9,94*
Cc1oc2c(c1C(=O)NCc1cccnc1)C(=O)c1ccccc1C2=O,49,·,74*,·,16*,84*
Cc1ccn2cc(-c3ccc(O)c(O)c3)nc2c1,56*,49,67*,-280,15,67*
Nc1[nH]n(-c2ccccc2)c(=O)c1N=Nc1ccc2ncsc2c1,-1,-51,-6,56*,2,11
CN(C)CCNc1ncnc2c1cnn2-c1ccc(Cl)cc1,-1,-25,3,-24,5,-7
CCC(=O)Nc1ccc2c(c1)C(=O)N(C)[C@@H]1CC[C@@H](CC(=O)NC3CCCC3)O[C@@H]1CO2,·,-5,·,·,·,·
C(=Cc1nc2ccccc2o1)c1ccc2c(c1)OCO2,·,81*,·,-486,·,·
FC(F)(F)C1=Nc2cccc3cccc(c23)N1,12,1,22,62*,·,-13
O=C1c2cccnc2-c2ncccc21,-7,·,2,40,8,9
COc1ccc(CNC(=O)C[C@@H]2CC[C@@H](NC(=O)c3ccc4c(c3)OCO4)[C@H](CO)O2)cc1,·,-9,·,·,·,·
O=C(Cc1ccccc1Cl)NC1(O)C(=O)c2ccccc2C1=O,12,·,4,67*,4,38
C[C@H](CO)N1C[C@H](C)[C@H](CN(C)C(=O)Nc2ccc(C(F)(F)F)cc2)OCCCC[C@H](C)Oc2ccc(NC(=O)CCC(F)(F)F)cc2C1=O,·,65*,·,·,·,·
COc1ccc(NC(=O)N(C)C[C@H]2Oc3ccc(NC(=O)NC(C)C)cc3C(=O)N([C@@H](C)CO)C[C@H]2C)cc1,·,2,·,·,·,·
O=C1/C(=C\c2ccc(-c3ccccc3Cl)o2)SC(=S)N1CC1CCCO1 (stereo not drawn),-18,·,5,44*,4,9
Cc1ccc(NC2C(=O)NC(=O)NC2=O)cc1,·,·,·,72*,·,·
CC(=O)NC(c1ccccc1)c1cc([N+](=O)[O-])c2cccnc2c1O (stereo not drawn),5,21,7,52*,6,9
C#CCOCCOCCOCCNc1nc(N2CCN(C(=O)[C@H](CCC(=O)O)n3cc(C(N)CC(C)C)nn3)CC2)nc(N2CCN(C(=O)[C@H](CCC(=O)O)n3cc(C(N)CC(C)C)nn3)CC2)n1 (stereo partly drawn),-12,·,11,11,17*,-17
O=C(c1ccc2nc(N3CCCCC3)sc2c1)N1CCN(Cc2ccc3c(c2)OCO3)CC1,-2,-49,2,-2,31*,-7
Oc1ccc(/C=N/N2CCCCC2)cc1O,-11,-11,-3,45*,-3,-2
CC(C)(C)OC(=O)NCc1ccc(CNC(=O)c2[nH]cnc2C(=O)NCC(=O)OCc2ccccc2)cc1,3,82*,-1,-3,1,4
SMILES,SENP8 block-1,LGR2 antag,SENP7 block,SENP8 block-2,HSP90 refold inh,SENP6 inh
Cc1ccc2c(c1)N=C(c1ccccc1)CC(C(Cl)Cl)=N2,53*,-24,1,-171,12,74*
COc1ccc(CNC(=O)c2c(N)n(CCCN3CCOCC3)c3nc4ccccc4nc23)cc1,71*,·,44,-301,0,68*
COc1ccccc1NC(=O)C1=C(C)NC2=C(C(=O)CC(c3ccc(OC)c(OC)c3)C2)C1c1coc2ccccc2c1=O (stereo not drawn),-2,8,1,-32,16*,18
NCCCNc1nc(N)c([N+](=O)[O-])c(NC2CCCCC2)n1,-3,54*,0,13,-2,-6
CCC(=O)Nc1ccc2c(c1)C(=O)N(C)[C@@H]1CC[C@@H](CC(=O)NCC3CCCCC3)O[C@@H]1CO2,·,11,·,·,·,·
C[C@H]1CCCCO[C@@H](CN(C)C(=O)Cc2ccccc2)[C@@H](C)CN([C@@H](C)CO)C(=O)c2cc(NS(=O)(=O)c3ccc(Cl)cc3)ccc2O1,·,5,·,·,·,·
CC1CCC(C(C)C)C(OC(=O)Cn2c(-c3ccc(Br)cc3)[n+](C)c3ccccc32)C1 (stereo not drawn),-10,78*,-3,-5,5,-13
Cc1ccc(NC(=O)c2csc(-c3ccccc3)c2C)cc1,·,·,·,10,34*,·
COc1ccc(-c2csc(NC(=O)c3ccc(OCC(=O)N4CCOCC4)c(OC)c3)n2)cc1,-4,92*,2,-73,-4,0
C[C@@H]1CN([C@@H](C)CO)C(=O)c2cccc(NS(=O)(=O)c3ccc(F)cc3)c2O[C@@H]1CN(C)S(C)(=O)=O,·,-7,·,·,·,·
CC(C)CN1CCN(Cc2ccc(Oc3ncccn3)cc2)CC1CCO (stereo not drawn),-1,-2,5,16,16*,-17
Cc1cccc(NS(=O)(=O)Cc2ccccc2)n1,-2,20,0,-496,-4,-9
NS(=O)(=O)c1ccc(N/N=C/c2ccc(O)c(O)c2O)c([N+](=O)[O-])c1,·,10,·,106*,0,·
Cc1ccc(S(=O)(=O)N(C)C[C@@H]2Oc3ccc(NC(=O)Cc4ccccc4)cc3C(=O)N([C@@H](C)CO)C[C@H]2C)cc1,·,-1,·,·,·,·
C[C@@H]1CN([C@H](C)CO)C(=O)Cc2cc(NS(=O)(=O)c3ccc(F)cc3)ccc2O[C@@H]1CN(C)Cc1ccc(C(=O)O)cc1,·,4,·,·,·,·
O=C(O)COc1ccc2c(c1)O/C(=C\c1cccs1)C2=O,4,-6,5,-180,4,4
N/C(=N\OC(=O)COc1ccc2ccccc2c1)c1ccncc1,-13,·,-4,-4,3,-25
C[C@@H]1CN([C@@H](C)CO)C(=O)Cc2cc(NS(=O)(=O)c3cn(C)cn3)ccc2O[C@@H]1CN(C)S(=O)(=O)c1ccc(F)cc1,·,6,·,·,·,·
O=C(/C=C/c1ccccc1)c1c[nH]c2ccccc12,38,-41,84*,9,0,58*
COc1ccc2c3c(n(C)c2c1)[C@@H](CO)N(C)CC31CN(S(=O)(=O)c2cccc(F)c2)C1,·,8,·,·,·,·
Cc1ccc(-c2nc(N3CCN(C)CC3)c3ccccc3n2)cc1,-5,-6,4,-3,2,-4
COc1ccc(CN(C)C[C@H]2OCCCC[C@@H](C)Oc3ccc(NC(=O)Nc4ccc(OC)cc4)cc3C(=O)N([C@H](C)CO)C[C@H]2C)cc1,·,2,·,·,·,·
CCCC(=O)NC(c1cccs1)c1cc([N+](=O)[O-])c2cccnc2c1O (stereo not drawn),·,37,·,52*,-2,·
O=C1C=C(Nc2cccc3cccnc23)c2ccccc2C1=O,10,-10,9,43*,2,33
NC(=S)N=Nc1c(O)[nH]c2c(Br)cc(Br)cc12,-9,-1,-8,52*,-3,-23
CN1CCN(C(=O)C[C@@H]2CC[C@@H]3[C@H](COC[C@@H](O)CN3CC3CC3)O2)CC1,·,-25,·,·,·,·
